Our source for the outcome and AC50 values is PubChem BioAssay (EPA / NIEHS).

Read-out in assay [1]: Forkhead box O1 (FOXO1), FOXO1 (gene 2308)
Nature of the assay: LTEA_HepaRG_FOXO1: Life Technologies and Expression Analysis (LTEA) Assay for Forkhead box O1 (FOXO1) using HepaRG (AID 2283456). Particulars: mRNA level, 48 h; actives raise or lower the signal. Summed up: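 Differentiated human HepaRG cells in serum-free induction medium were exposed in duplicate for 48 h to eight half-log concentrations (top 100 uM, 0.5% DMSO). FOXO1 mRNA was measured by TaqMan qRT-PCR, normalised to ACTB, GAPDH and POLR2A, and fitted bidirectionally against DMSO.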

Read-out in assay [2]: growth arrest and DNA damage 45 (GADD45A), GADD45A (gene 1647)
Nature of the assay: LTEA_HepaRG_GADD45A: Life Technologies and Expression Analysis (LTEA) Assay for growth arrest and DNA damage 45 (GADD45A) using HepaRG (AID 2283458). Particulars: mRNA level, 48 h; actives raise or lower the signal. Summed up: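 Human HepaRG liver cells are treated in duplicate for 48 h with chemicals in 0.5% DMSO, highest concentration 100 uM. Expression is read by qRT-PCR and analyzed in both directions against vehicle.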

Read-out in assay [3]: Forkhead box O3 (FOXO3), FOXO3 (gene 2309)
Nature of the assay: LTEA_HepaRG_FOXO3: Life Technologies and Expression Analysis (LTEA) Assay for Forkhead box O3 (FOXO3) using HepaRG (AID 2283459). Particulars: mRNA level, 48 h; actives raise or lower the signal. A digest of the protocol:
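Differentiated human HepaRG cells in serum-free induction medium were exposed in duplicate for 48 h to eight half-log concentrations up to 100 uM in 0.5% DMSO. FOXO3 mRNA was quantified by qRT-PCR, normalized to ACTB, GAPDH and POLR2A, with bidirectional fitting versus DMSO.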

Read-out in assay [4]: ABC Transporter (ABCB1), ABCB1 (gene 5243)
As to the kind of experiment: LTEA_HepaRG_ABCB1: Life Technologies and Expression Analysis (LTEA) Assay for ABC Transporter (ABCB1) using HepaRG (AID 2283460). The note with it: mRNA level, 48 h; actives raise or lower the signal. Summed up:
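Differentiated human HepaRG cells, plated 48 h then switched to serum-free induction medium, were exposed in duplicate to eight half-log concentrations up to 100 uM in 0.5% DMSO for 48 h. ABCB1 mRNA was measured by TaqMan qRT-PCR, normalized to ACTB/GAPDH/POLR2A.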

Read-out in assay [5]: growth arrest and DNA damage 45 (GADD45B), GADD45B (gene 4616)
Nature of the assay: LTEA_HepaRG_GADD45B: Life Technologies and Expression Analysis (LTEA) Assay for growth arrest and DNA damage 45 (GADD45B) using HepaRG (AID 2283461). Particulars: mRNA level, 48 h; actives raise or lower the signal. A digest of the protocol: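 Human HepaRG monolayers receive chemicals for 48 h at eight half-log concentrations, highest 100 uM, in 0.5% DMSO. Expression is measured by TaqMan qRT-PCR and normalized to ACTB, GAPDH and POLR2A.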

Read-out in assay [6]: ABC Transporter (ABCC3), ABCC3 (gene 8714)
As to the kind of experiment: LTEA_HepaRG_ABCC3: Life Technologies and Expression Analysis (LTEA) Assay for ABC Transporter (ABCC3) using HepaRG (AID 2283462). Particulars: mRNA level, 48 h; actives raise or lower the signal. A digest of the protocol:
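Transcriptional change of ABCC3 in HepaRG after 48 h treatment, determined by qRT-PCR normalized to endogenous controls. Concentrations spanned eight half-log steps to 100 uM in 0.5% DMSO.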

Read-out in assay [7]: ABC Transporter (ABCB11), ABCB11 (gene 8647)
As to the kind of experiment: LTEA_HepaRG_ABCB11: Life Technologies and Expression Analysis (LTEA) Assay for ABC Transporter (ABCB11) using HepaRG (AID 2283463). The note with it: mRNA level, 48 h; actives raise or lower the signal. Summed up:
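Differentiated human HepaRG cells were exposed for 48 h in serum-free induction medium to eight half-log concentrations up to 100 uM in 0.5% DMSO. ABCB11 mRNA was quantified by qRT-PCR, normalized to ACTB, GAPDH and POLR2A, and fitted bidirectionally versus DMSO.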

Read-out in assay [8]: ABC Transporter (ABCC2), ABCC2 (gene 1244)
Nature of the assay: LTEA_HepaRG_ABCC2: Life Technologies and Expression Analysis (LTEA) Assay for ABC Transporter (ABCC2) using HepaRG (AID 2283464). The note with it: mRNA level, 48 h; actives raise or lower the signal. Summed up: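 After plating and 48 h culture, HepaRG medium is replaced with serum-free induction medium and chemicals are added (8 concentrations, max 100 uM, 0.5% DMSO) for 48 h. Total RNA then undergoes qRT-PCR for ABCC2 with housekeeping normalization.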

Assay [9] in a line: CEETOX_H295R_TESTO: CeeTox H295R High-throughput Steroidogenesis Assay for Testosterone (TESTO) (AID 2283457). Particulars: actives raise or lower the signal. The procedure: CEETOX_H295R is a cell-based, multiplexed-readout assay that uses H295R, a human adrenal gland cell line, with measurements taken at 48 hours after chemical dosing in a 96-well plate.CEETOX_H295R_TESTO is one of 23 assay component(s) measured or calculated from the CEETOX_H295R assay. It is designed to make measurements of hormone induction, a form of inducible reporter, as detected with […] by HPLC-MS-MS technology.Data from the assay component CEETOX_H295R_TESTO was analyzed into 1 assay endpoint. This assay endpoint, CEETOX_H295R_TESTO, was analyzed with bidirectional fitting relative to DMSO as the negative control and baseline of activity. Using a type of inducible reporter, gain or loss-of-signal activity using HPLC-MS-MS was used to understand synthesis of Testosterone in H295R cell line at 48hr of chemical exposure. To generalize the intended target to other relatable targets, this assay endpoint is annotated to the steroid hormone intended target family, where the subfamily is androgens.
Cell culture and media preparation procedures were conducted in accordance with OECD Test No. 456 guidelines, with minor modifications. H295R cells (ATCC CRL-2128) were expanded for 5 passages and frozen in batches in liquid nitrogen. Prior to the steroidogenesis assay, H295R cells were thawed and passed at least 4 times. The maximum passage was 10. Cells were maintained in a 1:1 mixture of DMEM/F12 supplemented with 5ml/L ITS+ Premix (BD Bioscience) and 12.5 ml/L Nu-Serum (BD Bioscience). After seeding cells into 96-well plates at 50-60% confluency, cells were allowed to adhere overnight. […] Test chemicals were incubated for 48 hours, then the medium was removed and split into 2 vials containing approximately 75uL each, and stored at -80 C prior to hormone analysis. For steroid quantification, media samples were shipped to OpAns, LLC (Durham, NC) on dry ice, and samples were thawed to room temperature prior to liquid-liquid extraction. Steroid hormones were extracted from media samples using methyl tertbutyl ether (MTBE). An extra derivatization with dansyl chloride was included for estrogen (estrone and estradiol) detection only. Steroid hormones were separated by HPLC, eluted using a reverse phase C18 gradient with electrospray positive ionization, followed by quantification by tandem mass spectrometry (MS/MS). Data were acquired on a MassHunter Workstation Acquisition version B03.01 (Agilent Technologies, Inc.) and processed using MassHunter Quantitative Analysis for QQQ. Accuracy was determined for each hormone analyte from 3 standards to determine upper and lower limits of quantification (ULOQ and LLOQ, respectively) using a 7-point standard curve. Precision and accuracy of the extraction and quantification methods were calculated as the percent relative standard deviation (%RSD) of the spiked standards and percent spiked standard recovered, respectively. […] Test medium was removed following chemical exposure, and cell viability was evaluated in the same wells by MTT. […] Absorbance was read at 570 and 650nm using a Packard Fusion microplate reader. Background correction of absorbance units was used to determine percent change relative to controls. […] When a test chemical reduced cell viability to 20% - 70%, the test chemical was diluted 10-fold and re-evaluated, but if cell viability was <20%, then the test chemical was diluted 100-fold and re-evaluated. […]

Read-out in assay [10]: Broad substrate specificity ATP-binding cassette transporter ABCG2 (Homo sapiens) (UniProt Q9UNQ0)
Nature of the assay: LTEA_HepaRG_ABCG2: Life Technologies and Expression Analysis (LTEA) Assay for ABC Transporter (ABCG2) using HepaRG (AID 2283465). Particulars: mRNA level, 48 h; actives raise or lower the signal. Summed up:
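Differentiated HepaRG cells in serum-free induction medium were exposed for 48 h, in duplicate, to eight half-log concentrations up to 100 uM in 0.5% DMSO. ABCG2 mRNA was measured by TaqMan qRT-PCR, normalized to ACTB, GAPDH and POLR2A, and fitted bidirectionally versus DMSO.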

Calls of active or inactive are those of the source. The calls were made as follows: active = hit-call score of the fitted dose curve at least 0.9, where 1 is the maximum; inactive = score below 0.9.

Broad substrate specificity ATP-binding cassette transporter ABCG2 (Homo sapiens), sequence (Q9UNQ0 whole entry, looked up): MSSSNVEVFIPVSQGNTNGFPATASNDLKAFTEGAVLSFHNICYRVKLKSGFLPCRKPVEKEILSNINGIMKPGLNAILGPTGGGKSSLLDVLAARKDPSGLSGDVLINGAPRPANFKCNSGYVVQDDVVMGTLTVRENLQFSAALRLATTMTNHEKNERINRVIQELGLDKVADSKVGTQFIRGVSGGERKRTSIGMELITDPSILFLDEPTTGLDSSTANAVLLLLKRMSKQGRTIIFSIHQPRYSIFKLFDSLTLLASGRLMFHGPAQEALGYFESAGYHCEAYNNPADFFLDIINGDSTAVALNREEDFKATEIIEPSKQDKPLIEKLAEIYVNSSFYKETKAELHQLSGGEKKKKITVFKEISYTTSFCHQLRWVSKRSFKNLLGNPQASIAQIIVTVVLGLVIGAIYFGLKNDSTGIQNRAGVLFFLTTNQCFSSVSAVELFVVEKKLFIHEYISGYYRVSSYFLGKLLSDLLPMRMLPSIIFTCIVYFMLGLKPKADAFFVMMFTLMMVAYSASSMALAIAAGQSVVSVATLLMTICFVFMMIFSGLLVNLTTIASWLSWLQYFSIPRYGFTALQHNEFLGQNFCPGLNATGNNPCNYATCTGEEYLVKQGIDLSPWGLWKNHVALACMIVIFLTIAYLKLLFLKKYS

Regarding `CNC(C)=O`, the outcome in [1], in assay [2], in assay [3], in [4], in assay [5] and in [6] was inactive. Besides, the call in assay [7] and in [8] was inactive.

Take `CCCCCCCCN(C)C`: the call in assay [1], in assay [2], in assay [3], in [4], in assay [5] and in [6] was inactive. The call in assay [7] and in [8] was inactive.

As to `O=c1[nH]cnc2c1ncn2[C@H]1CC[C@@H](CO)O1`, the molecule was called inactive in [1], in [2], in [3], in assay [4], in [5] and in [6]. For the same molecule, the outcome in [7] and in assay [8] was inactive.

As for `O=C(O)c1ccc2c(c1)nc(C(=O)NC1CCN(C3CC3)CC1)n2Cc1cc(-c2ccc(Cl)s2)on1`, the call in [1], in [2], in assay [3], in assay [4], in [5] and in [6] was inactive. In addition, the outcome in assay [7] and in assay [8] was inactive.

For orientation: AC50 means the midpoint of the concentration-response curve, whichever way the signal moves. Take `CC(C)c1nnc2ccc(-c3ocnc3-c3cc(F)ccc3F)cn12`: the outcome in assay [1], in [2], in assay [3], in assay [4], in assay [5] and in [8] was inactive. For the same molecule, the concentration at half-maximal activity (AC50) in assay [6] is 50 µM (active); in assay [7], 81 µM (active).

For the molecule `CCc1cccc(CC)c1N`, the result in assay [1], in assay [2], in [3], in assay [4], in [5] and in assay [6] was inactive. Further, the molecule was classed as inactive in [7] and in assay [8].

`c1ccc2c(c1)-c1cccc3c1c-2cc1ccccc13`: the AC50 in assay [1] was 5.04 µM (active); in assay [3], 4.9 µM (active); in assay [4], 15.5 µM (active); in [5], 11.3 µM (active); in [6], 21 µM (active); in assay [7] it was 15.1 µM (active). The AC50 in assay [8] was 13.8 µM (active). Further, in [2], the call was inactive.

For the molecule `c1ccc2cc3ccccc3cc2c1`, the molecule was classed as inactive in assay [1], in assay [2], in assay [3], in assay [4], in assay [5] and in [6]. Besides, the outcome in assay [8] was inactive. Moreover, in assay [7], the AC50 is 71.7 µM (active).

Take `Cc1nc(-c2ccccn2)ncc1C(=O)Nn1cc(C)c2cc(F)ccc21`: the molecule was classed as inactive in assay [1], in assay [2], in [3], in assay [5] and in assay [6]. Further, the AC50 was 2.77 µM (active) in assay [4], 50 µM (active) in assay [7] and 12.2 µM (active) in [8].

On to `NC(N)=O`, for which the result in assay [1], in assay [2], in [3], in assay [4], in assay [5] and in [6] was inactive. In addition, the molecule was called inactive in [7] and in [8].

Turning to `C=CCc1cc(S(=O)(=O)c2ccc(O)c(CC=C)c2)ccc1O`, the AC50 in assay [1] was 79.6 µM (active); in [3], 84.9 µM (active); in assay [4] it was 89.1 µM (active); in assay [7], 81.6 µM (active); in assay [8], 50 µM (active). The outcome in [9], in [2], in assay [5] and in [6] was inactive.

Take `CCCC(CCC)C(=O)O`: the molecule was classed as inactive in assay [1], in assay [2], in assay [3], in assay [4], in assay [5] and in assay [6]. The call in assay [7] and in assay [8] was inactive.

Take `CCCCCCOC(=O)CC(CC(=O)OCCCCCC)(OC(=O)CCC)C(=O)OCCCCCC`: the call in [1], in assay [2], in assay [3], in [4], in assay [5] and in assay [6] was inactive. Moreover, the molecule was called inactive in assay [7] and in assay [8].

For the molecule `CCn1nc(C)c2c1C(=O)NCC(c1ccc(O)cc1)=N2`, the outcome in [1], in assay [2], in [3], in [4], in [5] and in assay [6] was inactive. Besides, the molecule was called inactive in assay [7] and in assay [8].

For the molecule `CC[C@H](C)C(=O)O[C@H]1C[C@H](O)C=C2C=C[C@H](C)[C@H](CC[C@@H](O)C[C@@H](O)CC(=O)O)[C@H]21`, the call in [1], in assay [2], in assay [3], in assay [4], in assay [5] and in assay [6] was inactive. The molecule was called inactive in assay [7] and in assay [8].

`CCCc1ccccc1`: the call in assay [1], in assay [2], in assay [3], in assay [4], in [5] and in [6] was inactive. In addition, the outcome in [7] and in [8] was inactive.

As for `OCCNCCO`, the result in assay [1], in assay [2], in assay [3], in [4], in [5] and in assay [6] was inactive. Besides, the molecule was called inactive in assay [8]. Moreover, in assay [7], the concentration at half-maximal activity (AC50) is 60.5 µM (active).

With `NC(=O)N1c2ccccc2C=Cc2ccccc21`, the molecule was classed as inactive in assay [1], in assay [2], in [3], in [4], in [5] and in [6]. Further, the outcome in assay [7] and in assay [10] was inactive. Further, the concentration at half-maximal activity (AC50) in assay [8] is 37.8 µM (active).
